# PubChem BioAssay (NCI)
# The panel holds about 83,000 compounds, 20% with a hit somewhere; the sample as a whole holds those more often.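 In brief: 96-well plates, 48 h treatment, single concentration, percent growth endpoint.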 Active and inactive are the calls of the source. How the source made its calls: active means growth percent below 10; inactive means the rest.
# Tested on: MDA-MB-468 breast
# Test: NCI-60 one-dose screen, 48 h (100 = growth as untreated, 0 = no growth, -100 = all killed)
# Conditions: 10 µM unless noted
row,SMILES,growth
1,Cc1ccc(C(c2c(O)c3cc(Br)ccc3[nH]c2=O)c2c(O)c3cc(Br)ccc3[nH]c2=O)cc1,94.7% (inactive)
2,Cc1cc(NC(=O)CSCC(=O)O)no1,114% (inactive)
3,Cc1ccc(C2=NN(c3ccc(S(N)(=O)=O)cc3)C(c3cn(-c4ccccc4)nc3-c3ccccc3)C2)cc1 (stereo not given),112% (inactive)
4,COc1ccc2c(c1)c(-c1nc(-c3c[nH]c4ncccc34)cs1)cn2C,-5.16% (active)
5,N/C(=N\C(N)=N\c1nc2ccccc2s1)c1ccc(Cl)cc1,94.6% (inactive)
6,Cc1ccc(-n2nnnc2N)c(C)c1,115% (inactive)
7,O=C(CSc1ncccc1C(=O)O)Nc1ccc(Oc2ccccc2)cc1,101% (inactive)
8,CC(=O)OCC1OC(OC2=C(CC=C(Cl)Cl)C(=O)c3ccccc3C2=O)C(OC(C)=O)C(OC(C)=O)C1OC(C)=O (stereo not given),-61.7% (active)
9,CO[C@H](C(=O)N[C@@H](CCCCNC(=O)OCc1ccccc1)C(=O)OC(C)(C)C)[C@@H]1Cc2cc3cc(OC4CC(OC5CC(O)C(O)C(C)O5)C(O)C(C)O4)c(C)c(O)c3c(O)c2C(=O)[C@H]1OC1CC(OC2CC(OC3CC(C)(O)C(O)C(C)O3)C(O)C(C)O2)C(O)C(C)O1 (stereo not given in full),-37.5% (active)
10,COc1cc(NS(=O)(=O)c2ccc(N)cc2)ncn1,105% (inactive)
11,O=[N+]([O-])c1ccc(NCSc2ccc(Cl)cc2)cc1,98.6% (inactive)
12,Cc1ccc2nc(C[n+]3ccc4ccccc4c3)ccc2c1,-3.95% (active)
13,O=C(Nc1ccc(Br)cc1)C1=NCCCCN1,97.6% (inactive)
14,COC(=O)[C@H](C)NC(=O)[C@@H](OC)[C@@H]1Cc2cc3cc(OC4CC(OC5CC(O)C(O)C(C)O5)C(O)C(C)O4)c(C)c(O)c3c(O)c2C(=O)[C@H]1OC1CC(OC2CC(OC3CC(C)(O)C(O)C(C)O3)C(O)C(C)O2)C(O)C(C)O1 (stereo not given in full),-36.2% (active)
15,Cc1cc(N2CCC(N3CCCC3)CC2)nc(/N=C(\N)Nc2ccc(Cl)c(Cl)c2)n1,-81.4% (active)
16,Cc1ccc(S(=O)(=O)n2cc(C3C(Cl)C(=O)N3c3ccc(N4CCOCC4=O)cc3)c3ccccc32)cc1 (stereo not given),67.6% (inactive)
17,C=C1C(=O)O[C@H]2[C@H]1CC/C(COC(=O)NCc1ccc(OC)c(OC)c1)=C\CC[C@@]1(C)O[C@@H]21,24.3% (inactive)
18,O=Nc1c(O)c(Cl)cc2ccccc12,-7.81% (active)
19,COc1ccc(NC(=O)CSc2nc3ccccc3c(=O)n2-c2ccccc2C(F)(F)F)c(OC)c1OC,93.2% (inactive)
20,c1ccc2cc3nc4cc5ccccc5cc4nc3cc2c1,117% (inactive)

row,SMILES,growth
1,Cc1ccc(C(=O)Nc2ccc(CNCCN3CCOCC3)c(C(F)(F)F)c2)cc1C#Cc1cnc2cccnn12,-21% (active)
2,C#Cc1cccc(NC(=O)C2CCCN(C(=O)CCl)C2)c1 (stereo not given),66.3% [8.25 µM] (inactive)
3,CCN(CC)C12CCCCC1(C)C(C#N)(C#N)C(C#N)=C(N)O2 (stereo not given),93.5% (inactive)
4,COc1ccc(-c2ccc(O)c(C(=O)/C=C/c3cc(OC)c(OC)c(OC)c3)c2)cc1,85.2% (inactive)
5,O=[N+]([O-])c1ccc(OCCCOc2ccccc2)cc1,104% (inactive)
6,c1cnc2[nH]cc(-c3csc(-c4cn(CCCN5CCCCC5)c5ccccc45)n3)c2c1,70.2% (inactive)
7,Nn1c(N/N=C/c2nc3ccccc3s2)n[nH]c1=S,109% (inactive)
8,Oc1c(CN2CCC(N3CCCCC3)CC2)cc(Cc2cc(CN3CCC(N4CCCCC4)CC3)c(O)c3ncccc23)c2cccnc12,-39.2% (active)
9,S=C(Cc1ccc2c(c1)CCCC2)N1CCOCC1,105% (inactive)
10,COC(=O)c1ccc2[nH]c(O)c(C(=Nc3ccc(N(C)C(=O)CN4CCN(C)CC4)cc3)c3ccc(OC)cc3)c2c1,64.5% (inactive)
11,COc1ccc(C(=O)Nc2ncc(Cc3ccc(F)cc3)s2)cc1,22.4% (inactive)
12,COc1ccccc1Nc1nc(-c2cc3cccc(C(F)(F)F)c3oc2=O)cs1,-2.43% (active)
13,O=[N+]([O-])c1cccc(-c2ncc(-c3ccc(Cl)cc3Cl)[nH]2)c1,47.6% (inactive)
14,CS(=O)(=O)c1nccc(-c2c(-c3cccc(OCc4ccccc4)c3)nc3sccn23)n1,-65.1% (active)
15,O=C(O)c1ccccc1C(=O)c1ccc(I)cc1,108% (inactive)
16,Cc1n[nH]c2ccc(Br)cc2c1=O,99.9% (inactive)
17,COc1cc(-c2ccc(N=Nc3ccc4c(S(=O)(=O)O)ccc(N)c4c3O)c(OC)c2)ccc1N=Nc1ccc2c(S(=O)(=O)O)ccc(N)c2c1O,120% (inactive)
18,Nc1nc(N)c2c(n1)NC(c1ccc(C(F)(F)F)cc1)CC(c1ccc(Nc3nc(NCCO)nc(Nc4ccc(Cl)cc4)n3)cc1)=N2 (stereo not given),-84.7% (active)
19,COc1cc(-c2nc3ccccc3[nH]2)ccc1OCC(=O)N=Nc1c(O)[nH]c2ccccc12,-55.4% (active)
20,Cc1ccc2c(N/N=C\c3ccco3)cc(C)nc2n1,70.2% (inactive)
